Assay [1] is described as follows: qHTS for Inhibitors of the Functional Ribonucleoprotein Complex (vRNP) of Lassa (LASV) Arenavirus: LASV Primary Screen - GLuc reporter signal (AID 1347082; calls by dose curve; tested in HEK293 reporter line; also: nearly all actives have a fitted effect of over 60% in size). As to conditions: LASV minigenome vRNP, Gaussia luciferase reporter; series mostly up to 57.5 µM. A general note: Quantitative high-throughput screening tests each substance at several concentrations.
Assay [2] can be described thus: qHTS for Inhibitors of the Functional Ribonucleoprotein Complex (vRNP) of Lymphocytic Choriomeningitis Arenaviruses (LCMV): Viability assay - alamar blue signal for LCMV Primary Screen (AID 1347085; calls by dose curve; tested in HEK293 reporter line; also: nearly all actives have a fitted effect of over 80% in size; also: potency is read from the fitted curve at half-maximal effect). Conditions: alamar blue viability counter-screen, LCMV vRNP screen cells; series mostly up to 57.5 µM.
The target in assay [3] is Nucleoprotein (Lymphocytic choriomeningitis virus (strain Armstrong)) (UniProt P09992). The assay can be described thus: qHTS for Inhibitors of the Functional Ribonucleoprotein Complex (vRNP) of Lymphocytic Choriomeningitis Arenaviruses (LCMV): LCMV Primary Screen - GLuc reporter signal (AID 1347086). Also: nearly all actives have a fitted effect of over 70% in size. As to conditions: LCMV minigenome vRNP cell assay, Gaussia luciferase reporter; series mostly up to 57.5 µM.

Assay [4] is described as follows: qHTS for Inhibitors of the Functional Ribonucleoprotein Complex (vRNP) of Lassa (LASV) Arenavirus: Viability assay - alamar blue signal for LASV Primary Screen (AID 1347083; calls by dose curve; tested in HEK293 reporter line; also: nearly all actives have a fitted effect of over 80% in size; also: potency is read from the fitted curve at half-maximal effect). As to conditions: cell viability, alamar blue fluorescence (LASV minigenome counter-screen); series mostly up to 57.5 µM.
A short description of assay [5]: qHTS of pediatric cancer cell lines to identify multiple opportunities for drug repurposing: Primary screen for TC32 cells (AID 1347089; active = well fitted cell-killing curve with a large enough effect; also: nearly all actives have a fitted effect of over 60% in size). Conditions: TC32 Ewing sarcoma viability, CellTiter-Glo luminescence, 48 h; series mostly up to 45.8 µM. In a few lines: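 A viability screen of TC32 cells was run over 48 h, with primary MIPE doses spanning 0.78 nM–46 µM and NPC doses 0.59 nM–46 µM. ATP luminescence (CellTiter-Glo) served as the read-out.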

Assay [6] is described as follows: qHTS of pediatric cancer cell lines to identify multiple opportunities for drug repurposing: Primary screen for DAOY cells (AID 1347090; active = well fitted cell-killing curve with a large enough effect; also: nearly all actives have a fitted effect of over 55% in size). Conditions: DAOY medulloblastoma viability, CellTiter-Glo luminescence, 48 h; series mostly up to 46 µM. The essentials:
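Viability measured as metabolically active cells via CellTiter-Glo luminescence following 48 hours of compound exposure, 11-point dilutions in confirmatory testing. 500-1,000 cells/well plated 5 hours before dosing; controls were DMSO and 2.3 µM bortezomib.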

Results filed as inconclusive are left out. The source made the active and inactive calls. Unless noted, calls follow the shape of the full dose curve.

Nucleoprotein (Lymphocytic choriomeningitis virus (strain Armstrong)), sequence (P09992 whole entry, looked up): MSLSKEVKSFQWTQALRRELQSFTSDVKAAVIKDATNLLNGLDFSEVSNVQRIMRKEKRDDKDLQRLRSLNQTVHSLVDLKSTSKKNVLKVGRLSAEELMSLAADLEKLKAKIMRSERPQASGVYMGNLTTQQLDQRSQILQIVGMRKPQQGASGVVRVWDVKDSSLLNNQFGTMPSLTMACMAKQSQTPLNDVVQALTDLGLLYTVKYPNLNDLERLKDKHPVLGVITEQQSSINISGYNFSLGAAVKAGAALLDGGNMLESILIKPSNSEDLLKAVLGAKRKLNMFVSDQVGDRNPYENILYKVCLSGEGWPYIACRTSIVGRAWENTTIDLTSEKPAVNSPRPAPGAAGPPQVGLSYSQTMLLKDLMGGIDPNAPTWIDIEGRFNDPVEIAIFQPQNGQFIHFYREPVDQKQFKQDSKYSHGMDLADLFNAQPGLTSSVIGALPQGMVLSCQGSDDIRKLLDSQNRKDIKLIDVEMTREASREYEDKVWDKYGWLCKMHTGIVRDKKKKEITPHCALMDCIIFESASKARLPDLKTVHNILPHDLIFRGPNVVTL

Take `Cc1ccc(F)c(NC(=O)Nc2ccc(-c3cccc4[nH]nc(N)c34)cc2)c1`: the Potency result in assay [1], in assay [2] and in assay [3] was “inactive” each time.
For the molecule `CC1(C)CC/C(=C/c2ccc(Cl)cc2)C1(O)Cn1cncn1` (stereo unspecified), the Potency entry in assay [1], in assay [4], in assay [5] and in assay [6] was “inactive” throughout.
Take `C[C@](O)(COc1ccc(C#N)cc1)C(=O)Nc1ccc(C#N)c(C(F)(F)F)c1`: the Potency entry in assay [1] and in assay [5] was “inactive” throughout. The Potency in assay [4] was 38.5 µM (active).
In the case of `O=c1[nH]nc(Sc2ncc([N+](=O)[O-])s2)n1-c1ccc2c(c1)OCCO2`, the Potency entry in assay [1] and in assay [3] was “inactive” each time.
With `CC(C)Oc1cc(Nc2nc(N[C@@H](C)c3ccc(F)cn3)ncc2Cl)[nH]n1`, the Potency result in assay [1], in assay [2] and in assay [3] was “inactive” each time.
As to `NC(=O)c1c(OCc2c(F)cc(Br)cc2F)nsc1NC(=O)NCCCCN1CCCC1`, the Potency result in assay [1], in assay [2] and in assay [3] was “inactive” each time.
`C[C@]12CC[C@H]3[C@@H](CCC4=CC(=O)CC[C@@]43C)[C@H]1CC[C@H]2OC(=O)CCC1CCCC1`: the Potency result in assay [1], in assay [5] and in assay [6] was “inactive” each time. Besides, the Potency in assay [2] is 6.11 µM (active).
As for `N#Cc1ccc(NC(=O)Nc2ccccc2Br)c2n[nH]nc12`, the Potency result in assay [1], in assay [2] and in assay [3] was “inactive” throughout.
As for `O=C(Nc1ccc(F)c(C(F)(F)F)c1)Nc1nnc(-c2ccncc2)s1`, in assay [1], the Potency entry was “inactive”. In addition, in assay [2], the Potency is 13.7 µM (active).
For `Cn1c(NCCN(CCO)CCCc2ccc([N+](=O)[O-])cc2)cc(=O)n(C)c1=O`, the Potency result in assay [1], in assay [2] and in assay [3] was “inactive” throughout.
Consider `O=C(c1cc(Cc2n[nH]c(=O)c3ccccc23)ccc1F)N1CCN(C(=O)C2CC2)CC1`, for which the Potency entry in assay [1], in assay [2] and in assay [3] was “inactive” in each case.
Consider `CNCc1ccc(-c2[nH]c3cc(F)cc4c3c2CCNC4=O)cc1`, for which the Potency entry in assay [1], in assay [2] and in assay [3] was “inactive” in each case.
